In the supplement of paper PMC10849652:
The full data set covers some 8,800 targets. This sample favours those with a hit. About 0.5% of all pairs of compound and target were hits. A number with no mark means an inactive call.

Key:
Assay in all cases: log2 fold change, soluble protein after heating vs DMSO (PISA); higher = thermal stabilisation; K562 lysate, 10 uM; active = over 0.2 and 3.5 SD of the protein, either way, in both replicates (recomputed)
erlotinib = compound: C#Cc1cccc(Nc2ncnc3cc(OCCOC)c(OCCOC)cc23)c1 [erlotinib]
How it was run: (§1)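 A 30 min treatment with 10 μM compound was applied to crude K562 extract at 1 mg/mL protein in PBS pH 7.4 with 1 mM MgCl2. Heating for 3 min spanned 48°C-58°C, after which aliquots were pooled, adjusted to 0.5% NP-40 at 4°C and spun at 21,000xg for 90 min. TMTpro 16plex LC-MS/MS of the supernatant, with channel sums equalised, gave values recorded as log-two fold change in thermal stability against solvent controls, from duplicates.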

[1] = compound: C/C(=N\NC(=O)C1=CC(=CC=C1)S(=O)(=O)N2CCOCC2)/C3=C(C=CC(=C3)Cl)O
How it was run: as §1

[2] = compound: C1=CC(=CC=C1C2=NC3=C(N2)C=C(C=C3)C(=O)N)OC4=CC=C(C=C4)Cl
How it was run: as §1

[3] = compound: C1=CC2=C(C=CC(=C2)/C=C\3/C(=O)NC(=NCC4=CC=CS4)S3)N=C1
How it was run: as §1

[4] = compound: C1=CC2=NC=CN=C2C=C1/C=C/3\C(=O)NC(=O)S3
How it was run: as §1

[5] = compound: C1=CC=C(C=C1)C2=NC(=C(N2)C3=CC=NC=C3)C4=CC(=C(C=C4)Cl)O
How it was run: as §1

[6] = compound: C1=CC=C2C(=C1)C3=NNC4=CC=CC(=C43)C2=O
How it was run: as §1

[7] = compound: C1CCN(C1)C(=O)NC2=CC=CC(=C2)NC3=NC=C(C(=N3)NCCC4=CN=CN4)Br
How it was run: as §1

[8] = compound: C1CN(CCC1(CC2=CC=C(C=C2)Cl)N)C3=NC=NC4=C3C=CN4
How it was run: as §1

IRAK-1-4 Inhibitor I = compound: C1COCCN1CCN2C3=CC=CC=C3N=C2NC(=O)C4=CC(=CC=C4)[N+](=O)[O-] [IRAK-1-4 Inhibitor I]
How it was run: as §1

UniProt P52701, sequence (P52701 whole entry, looked up): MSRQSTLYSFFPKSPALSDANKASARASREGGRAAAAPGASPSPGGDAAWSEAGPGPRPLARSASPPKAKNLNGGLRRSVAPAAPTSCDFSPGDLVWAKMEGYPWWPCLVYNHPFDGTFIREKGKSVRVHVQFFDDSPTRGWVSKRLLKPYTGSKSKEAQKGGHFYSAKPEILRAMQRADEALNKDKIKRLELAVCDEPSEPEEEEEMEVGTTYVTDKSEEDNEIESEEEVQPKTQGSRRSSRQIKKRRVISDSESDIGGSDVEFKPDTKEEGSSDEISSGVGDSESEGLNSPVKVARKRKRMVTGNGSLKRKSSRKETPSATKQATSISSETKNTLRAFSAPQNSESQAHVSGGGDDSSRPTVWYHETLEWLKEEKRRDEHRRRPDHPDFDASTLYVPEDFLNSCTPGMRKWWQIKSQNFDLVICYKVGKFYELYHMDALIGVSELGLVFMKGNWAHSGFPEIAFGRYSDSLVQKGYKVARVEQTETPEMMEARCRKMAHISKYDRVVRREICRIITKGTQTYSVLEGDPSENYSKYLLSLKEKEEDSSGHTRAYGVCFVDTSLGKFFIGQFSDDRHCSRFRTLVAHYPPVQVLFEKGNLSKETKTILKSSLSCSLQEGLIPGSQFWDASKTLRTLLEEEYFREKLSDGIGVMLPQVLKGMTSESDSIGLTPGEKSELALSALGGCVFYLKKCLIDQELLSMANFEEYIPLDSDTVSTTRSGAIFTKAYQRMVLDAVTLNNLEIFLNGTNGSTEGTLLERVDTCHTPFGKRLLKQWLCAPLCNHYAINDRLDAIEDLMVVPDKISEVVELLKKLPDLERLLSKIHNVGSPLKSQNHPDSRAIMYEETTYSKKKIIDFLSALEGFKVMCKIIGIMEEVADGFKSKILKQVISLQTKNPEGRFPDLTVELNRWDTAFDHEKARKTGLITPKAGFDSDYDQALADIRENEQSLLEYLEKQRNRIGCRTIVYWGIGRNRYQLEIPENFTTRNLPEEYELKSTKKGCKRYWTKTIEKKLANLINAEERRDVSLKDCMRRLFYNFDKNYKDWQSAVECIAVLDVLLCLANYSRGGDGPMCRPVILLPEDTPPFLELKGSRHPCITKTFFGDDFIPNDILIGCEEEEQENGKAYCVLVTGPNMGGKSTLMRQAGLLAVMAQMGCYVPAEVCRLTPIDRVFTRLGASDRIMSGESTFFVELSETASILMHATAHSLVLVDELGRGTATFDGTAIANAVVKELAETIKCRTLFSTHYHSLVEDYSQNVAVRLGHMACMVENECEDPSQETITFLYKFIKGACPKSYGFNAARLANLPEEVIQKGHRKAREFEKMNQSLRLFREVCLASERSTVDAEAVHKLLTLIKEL
UniProt Q15003, sequence (Q15003 whole entry, looked up): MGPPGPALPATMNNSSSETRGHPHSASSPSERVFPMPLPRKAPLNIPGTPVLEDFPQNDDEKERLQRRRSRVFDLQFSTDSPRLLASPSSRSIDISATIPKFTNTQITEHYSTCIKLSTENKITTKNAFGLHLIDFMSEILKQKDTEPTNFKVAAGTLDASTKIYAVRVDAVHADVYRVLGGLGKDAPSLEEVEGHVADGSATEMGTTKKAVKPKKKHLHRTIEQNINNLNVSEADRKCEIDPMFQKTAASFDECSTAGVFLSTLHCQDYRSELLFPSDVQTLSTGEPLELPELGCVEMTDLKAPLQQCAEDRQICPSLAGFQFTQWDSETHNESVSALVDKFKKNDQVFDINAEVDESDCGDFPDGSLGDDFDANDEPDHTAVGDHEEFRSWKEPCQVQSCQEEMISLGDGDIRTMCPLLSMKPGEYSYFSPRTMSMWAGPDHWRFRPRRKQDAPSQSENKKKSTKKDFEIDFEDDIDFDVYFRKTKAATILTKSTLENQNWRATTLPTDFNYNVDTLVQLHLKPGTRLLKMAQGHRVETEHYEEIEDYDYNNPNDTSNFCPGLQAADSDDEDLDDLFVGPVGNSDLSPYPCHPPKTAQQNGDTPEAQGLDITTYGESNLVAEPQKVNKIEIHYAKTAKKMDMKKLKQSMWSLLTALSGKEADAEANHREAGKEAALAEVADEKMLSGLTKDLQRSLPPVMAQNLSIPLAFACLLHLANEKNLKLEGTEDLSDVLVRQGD
UniProt Q15843, sequence (Q15843 whole entry, looked up): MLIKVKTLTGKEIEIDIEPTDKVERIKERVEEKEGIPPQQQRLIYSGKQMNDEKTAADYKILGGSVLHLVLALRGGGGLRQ
UniProt Q8TD19, sequence (Q8TD19 whole entry, looked up): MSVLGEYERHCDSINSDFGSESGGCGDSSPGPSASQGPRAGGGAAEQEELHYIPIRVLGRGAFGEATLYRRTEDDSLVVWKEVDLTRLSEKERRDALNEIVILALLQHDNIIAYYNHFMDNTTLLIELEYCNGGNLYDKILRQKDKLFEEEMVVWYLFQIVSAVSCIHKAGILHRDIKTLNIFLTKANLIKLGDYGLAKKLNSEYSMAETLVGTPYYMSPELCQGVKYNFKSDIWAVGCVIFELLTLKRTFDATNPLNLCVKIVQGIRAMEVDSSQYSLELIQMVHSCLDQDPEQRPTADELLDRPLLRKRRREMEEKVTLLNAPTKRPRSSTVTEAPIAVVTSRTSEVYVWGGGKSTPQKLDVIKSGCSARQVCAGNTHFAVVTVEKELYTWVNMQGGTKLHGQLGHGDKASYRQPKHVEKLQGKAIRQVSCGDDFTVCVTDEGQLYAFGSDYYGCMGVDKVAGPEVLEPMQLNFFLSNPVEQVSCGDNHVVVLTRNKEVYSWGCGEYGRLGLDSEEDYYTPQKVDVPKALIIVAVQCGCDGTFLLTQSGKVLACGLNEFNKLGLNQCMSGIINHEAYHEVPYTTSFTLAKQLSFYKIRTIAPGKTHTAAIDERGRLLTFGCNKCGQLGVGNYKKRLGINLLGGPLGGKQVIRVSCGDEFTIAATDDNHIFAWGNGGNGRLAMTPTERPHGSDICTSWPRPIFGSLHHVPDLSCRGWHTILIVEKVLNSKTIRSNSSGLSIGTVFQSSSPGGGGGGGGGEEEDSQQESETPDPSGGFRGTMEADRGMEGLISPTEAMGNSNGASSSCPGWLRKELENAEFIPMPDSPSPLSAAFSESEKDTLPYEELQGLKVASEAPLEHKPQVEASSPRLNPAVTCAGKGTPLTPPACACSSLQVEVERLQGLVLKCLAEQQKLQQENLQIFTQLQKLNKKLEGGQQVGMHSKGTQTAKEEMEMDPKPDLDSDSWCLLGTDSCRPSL
UniProt Q9BPZ3, sequence (Q9BPZ3 whole entry, looked up): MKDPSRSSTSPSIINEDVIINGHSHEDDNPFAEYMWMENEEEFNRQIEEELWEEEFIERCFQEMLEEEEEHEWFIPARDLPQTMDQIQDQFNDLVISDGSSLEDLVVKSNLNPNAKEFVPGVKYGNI
UniProt Q99417, sequence (Q99417 whole entry, looked up): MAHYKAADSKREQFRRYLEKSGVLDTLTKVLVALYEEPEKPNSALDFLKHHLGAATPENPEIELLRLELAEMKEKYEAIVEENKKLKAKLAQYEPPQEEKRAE
UniProt Q08J23, sequence (Q08J23 whole entry, looked up): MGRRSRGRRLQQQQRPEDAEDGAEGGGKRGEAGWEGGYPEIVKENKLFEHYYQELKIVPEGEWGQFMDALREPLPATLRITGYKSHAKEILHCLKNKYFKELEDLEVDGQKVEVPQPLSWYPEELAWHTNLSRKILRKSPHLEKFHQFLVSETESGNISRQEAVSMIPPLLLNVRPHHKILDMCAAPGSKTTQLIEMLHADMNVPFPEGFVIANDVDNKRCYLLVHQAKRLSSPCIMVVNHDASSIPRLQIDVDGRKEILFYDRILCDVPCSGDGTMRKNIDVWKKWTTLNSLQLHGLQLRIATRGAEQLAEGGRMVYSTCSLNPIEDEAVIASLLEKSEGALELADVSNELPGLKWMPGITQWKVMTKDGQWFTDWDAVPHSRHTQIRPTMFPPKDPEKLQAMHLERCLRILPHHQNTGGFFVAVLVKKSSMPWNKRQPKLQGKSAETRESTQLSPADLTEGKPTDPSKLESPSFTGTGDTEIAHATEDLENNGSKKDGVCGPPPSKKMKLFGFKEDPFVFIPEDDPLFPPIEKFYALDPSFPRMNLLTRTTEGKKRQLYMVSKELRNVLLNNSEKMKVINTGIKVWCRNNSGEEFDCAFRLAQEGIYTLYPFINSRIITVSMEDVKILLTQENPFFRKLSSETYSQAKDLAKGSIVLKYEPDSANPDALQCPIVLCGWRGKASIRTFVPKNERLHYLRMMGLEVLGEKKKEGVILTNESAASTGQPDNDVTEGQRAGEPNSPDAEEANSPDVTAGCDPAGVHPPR
UniProt Q8TAT6, sequence (Q8TAT6 whole entry, looked up): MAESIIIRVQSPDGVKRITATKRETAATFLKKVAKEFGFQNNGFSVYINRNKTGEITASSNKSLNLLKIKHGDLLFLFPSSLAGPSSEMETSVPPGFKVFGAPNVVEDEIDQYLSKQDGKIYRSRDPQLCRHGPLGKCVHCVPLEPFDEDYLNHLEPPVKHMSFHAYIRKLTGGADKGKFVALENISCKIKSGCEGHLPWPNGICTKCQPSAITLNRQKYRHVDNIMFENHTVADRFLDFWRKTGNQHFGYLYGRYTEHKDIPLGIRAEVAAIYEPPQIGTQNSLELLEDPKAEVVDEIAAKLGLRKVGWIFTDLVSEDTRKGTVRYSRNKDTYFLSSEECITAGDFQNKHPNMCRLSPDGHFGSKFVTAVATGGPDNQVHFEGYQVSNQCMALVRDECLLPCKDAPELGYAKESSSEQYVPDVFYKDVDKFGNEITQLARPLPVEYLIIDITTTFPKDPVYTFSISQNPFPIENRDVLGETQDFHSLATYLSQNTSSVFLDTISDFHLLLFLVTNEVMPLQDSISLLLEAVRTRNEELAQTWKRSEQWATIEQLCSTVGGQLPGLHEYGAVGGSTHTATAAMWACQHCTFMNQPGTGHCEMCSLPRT
UniProt Q9UFN0, sequence (Q9UFN0 whole entry, looked up): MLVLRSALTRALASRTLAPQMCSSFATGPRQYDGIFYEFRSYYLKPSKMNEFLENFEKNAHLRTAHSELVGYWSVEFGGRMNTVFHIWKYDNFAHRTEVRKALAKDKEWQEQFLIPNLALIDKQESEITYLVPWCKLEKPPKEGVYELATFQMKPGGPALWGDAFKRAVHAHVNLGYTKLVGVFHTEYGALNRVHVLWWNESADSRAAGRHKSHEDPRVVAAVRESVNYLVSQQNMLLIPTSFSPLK

| Target | log2 fold change (erlotinib) | log2 fold change [1] | log2 fold change [2] | log2 fold change [3] | log2 fold change [4] | log2 fold change [5] | log2 fold change [6] | log2 fold change [7] | log2 fold change [8] | log2 fold change (IRAK-1-4 Inhibitor I) |
| --- | --- | --- | --- | --- | --- | --- | --- | --- | --- | --- |
| NFATC2IP (UniProt Q8NCF5) | 0.001 | 0.026 | -0.036 | 0.006 | 0.016 | 0.031 | -0.071 | 0.013 | -0.016 | -0.009 |
| NIT2 (UniProt Q9NQR4) | -0.048 | 0.001 | 0.014 | 0.009 | 0.007 | -0.03 | 0.032 | -0.006 | 0.015 | 0.067 |
| NSUN2 (UniProt Q08J23) | 0.004 | 0.04 | -0.018 | 0.006 | 0.004 | -0.006 | -0.016 | 0.033 | -0.018 | -0.002 |
| OSBP (UniProt P22059) | -0.023 | -0.056 | 0.037 | -0.006 | 0.017 | -0.031 | -0.031 | -0.016 | 0.016 | -0.112 |
| NCK1 (UniProt P16333) | 0.02 | 0.036 | 0.04 | -0.007 | -0.01 | -0.009 | -0.072 | -0.024 | 0.049 | 0.002 |
| MRPS18A isoform 2 (UniProt Q9NVS2) | 0.024 | -0.038 | 0.038 | 0.112 | -0.035 | -0.053 | -0.013 | 0.009 | 0.004 | 0.015 |
| NTPCR (UniProt Q9BSD7) | 0.015 | -0.263 | -0.007 | 0.065 | 0.031 | 0.018 | -0.045 | 0.025 | 0.046 | -0.011 |
| NUP160 (UniProt Q12769) | 0.038 | 0.041 | -0.033 | -0.006 | 0.038 | -0.012 | -0.075 | -0.029 | 0.015 | -0.013 |
| MRPL53 (UniProt Q96EL3) | -0.036 | -0.103 | 0.042 | 0.014 | -0.004 | -0.015 | -0.049 | -0.07 | 0.096 | 0.026 |
| NUP133 (UniProt Q8WUM0) | 0.01 | -0.016 | 0.006 | 0.019 | -0.018 | 0.017 | -0.023 | -0.04 | 0.015 | 0.026 |
| MRPS31 (UniProt Q92665) | -0.015 | -0.042 | 0.056 | 0.042 | -0.021 | -0.028 | -0.048 | -0.022 | 0.02 | 0.005 |
| MSH2 (UniProt P43246) | 0.003 | 0.018 | -0.028 | 0.028 | 0.013 | 0.017 | -0.019 | -0.01 | 0.012 | -0.009 |
| NCAPH (UniProt Q15003) | 0.036 | -0.008 | -0.006 | -0.007 | -0.002 | -0.012 | -0.063 | -0.008 | -0.018 | 0 |
| NEK9 (UniProt Q8TD19) | -0.008 | 0.038 | -0.028 | -0.022 | -0.021 | -0.013 | 0.154 | 0.083 | -0.009 | 0.142 |
| NEDD8 (UniProt Q15843) | 0.018 | -0.019 | 0 | 0.031 | -0.047 | 0.011 | -0.053 | 0.026 | 0.07 | 0 |
| NCOR2 (UniProt C9J0Q5) | 0.044 | 0.033 | 0.04 | -0.082 | -0.008 | 0.054 | -0.173 | -0.002 | 0.049 | 0.032 |
| NUB1 (UniProt Q9Y5A7) | 0.049 | 0.055 | -0.003 | -0.015 | 0.002 | 0.054 | 0.023 | -0.022 | -0.023 | -0.02 |
| OGFR (UniProt Q9NZT2) | 0.023 | 0.023 | 0.018 | -0.015 | -0.012 | -0.011 | -0.027 | -0.01 | 0.038 | -0.012 |
| NPTN (UniProt Q9Y639) | -0.047 | -0.02 | -0.056 | -0.421 (active) | 0.008 | 0.048 | 0.17 | -0.003 | 0.007 | 0.064 |
| NUMBL (UniProt Q9Y6R0) | 0.031 | 0.028 | 0.175 | -0.244 | -0.025 | -0.007 | -0.038 | -0.095 | -0.045 | -0.084 |
| NIFK (UniProt Q9BYG3) | 0 | -0.05 | -0.01 | -0.009 | 0.032 | 0.038 | 0.01 | -0.02 | -0.005 | -0.042 |
| NUP93 (UniProt Q8N1F7) | 0.025 | 0.058 | -0.042 | 0.021 | 0.032 | -0.022 | -0.049 | 0.002 | 0.015 | -0.022 |
| MVB12A (UniProt Q96EY5) | 0.027 | -0.049 | 0.022 | -0.001 | -0.024 | -0.001 | -0.046 | -0.089 | -0.003 | -0.001 |
| PAIP2 (UniProt Q9BPZ3) | 0.044 | 0.041 | -0.016 | -0.01 | 0.004 | -0.054 | -0.053 | -0.044 | 0.022 | 0.017 |
| PANK1 (UniProt Q8TE04) | -0.003 | -0.048 | 0.033 | 0.026 | 0.098 | 0.015 | -0.069 | -0.036 | 0.054 | -0.061 |
| MYCBP (UniProt Q99417) | 0.007 | -0.001 | 0.011 | 0.007 | 0 | 0.019 | 0 | 0.024 | 0.076 | 0.04 |
| NPLOC4 isoform 2 (UniProt Q8TAT6) | -0.022 | 0.032 | -0.004 | 0.001 | -0.012 | 0.011 | -0.016 | -0.012 | 0.007 | 0.001 |
| NGLY1 (UniProt Q96IV0) | 0.022 | -0.064 | -0.031 | -0.01 | -0.009 | 0.009 | -0.063 | -0.001 | -0.011 | -0.024 |
| NIPSNAP3A (UniProt Q9UFN0) | 0.008 | -0.014 | 0.062 | -0.03 | 0.012 | 0.003 | 0.015 | -0.012 | 0.002 | 0.015 |
| MSH6 (UniProt P52701) | 0.011 | 0.03 | -0.023 | 0.031 | 0.041 | 0.008 | -0.025 | 0 | -0.014 | -0.008 |
